PubChem BioAssay
The source made the active and inactive calls. Unless noted, the rule behind the calls is not given here.

Experiments:
[1] = compound effects on lung adenocarcinoma cell viability – A549, calcein-AM fluorescence, 48 h, basal, profiling panel (AID 1162); conditions: higher = more signal; note: test concentration not given here
[2] = compound effects on differentiated 3T3-L1 adipocyte viability – cell-based, 3T3-L1 adipocytes, calcein-AM fluorescence, 48 h, basal, profiling panel (AID 1163); conditions: 3T3-L1 adipocytes viability, higher = more signal; note: test concentration not given here
[3] = compound effects on hepatocellular carcinoma cell viability – HepG2, calcein-AM fluorescence, 48 h, basal, profiling panel (AID 1164); conditions: higher = more signal; note: test concentration not given here
[4] = compound effects on multiple myeloma cell viability – MM1S, calcein-AM fluorescence, 48 h, basal, profiling panel (AID 1165); conditions: higher = more signal; note: test concentration not given here
[5] = calcein-AM signal in unstimulated myeloma cells – cell-based, calcein-AM fluorescence, 48 h, PK04 Diversity Set, profiling panel (AID 1166); conditions: RPMI8226 myeloma viability, higher = more signal;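 note: cells grown under basal conditions without added stimulus; test concentration not given here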
[6] = JC-1 mitochondrial signal, unstimulated HepG2 cells – cell-based, JC-1 fluorescence, 24 h, 100 nL compound, profiling panel (AID 1167); conditions: HepG2 mitochondrial potential, higher = more signal; note: test concentration not given here
[7] = JC-1 mitochondrial signal, unstimulated adipocytes – cell-based, JC-1 fluorescence, 3T3-L1 adipocytes, 24 h, 100 nL compound, profiling panel (AID 1168); conditions: JC-1 mitochondrial fluorescence, higher = more signal, called active from +8 up or from −8 down; note: test concentration not given here
[8] = JC-1 mitochondrial signal, unstimulated myeloma cells – cell-based, JC-1 fluorescence, RPMI8226, 24 h, 100 nL compound, profiling panel (AID 1169); conditions: JC-1 mitochondrial potential fluorescence, higher = more signal; note: test concentration not given here
[9] = JC-1 mitochondrial signal, unstimulated MM1S myeloma – cell-based, JC-1 fluorescence, 24 h, 100 nL compound, profiling panel (AID 1170); conditions: MM1S mitochondrial potential, higher = more signal; note: test concentration not given here
[10] = resazurin metabolic signal in A549 cells – cell-based, resazurin fluorescence, 24 h, PK04 Diversity Set, profiling panel (AID 1171); conditions: A549 viability, higher = more signal, called active from +8 up or from −8 down; note: test concentration not given here
[11] = resazurin metabolic signal in HepG2 cells – cell-based, resazurin fluorescence, 24 h, PK04 Diversity Set, profiling panel (AID 1172); conditions: HepG2 viability, higher = more signal; note: test concentration not given here
[12] = budding yeast growth changes without added modifier – OD600, strain BY4716, 24 h, basal condition, primary screen (AID 1173); conditions: S. cerevisiae BY4716 growth, OD600, 24 h; higher = more signal, called active from +8 up or from −8 down
[13] = viability profiling in MM1S myeloma cells – cell-based, resazurin fluorescence, basal, 24 h, PK04 Diversity Set, profiling panel (AID 1174); conditions: higher = more signal, called active from +8 up or from −8 down; note: test concentration not given here
[14] = target: Dihydroorotate dehydrogenase (quinone), mitochondrial (Plasmodium falciparum (isolate 3D7)) (UniProt Q08210); assay: inhibition of P. falciparum DHODH – biochemical, C-terminal His tag, absorbance 600 nm, primary screen (AID 1175); conditions: PfDHODH enzyme, DCIP absorbance 600 nm; higher = more signal, called active from +8 up or from −8 down;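 note: recombinant parasite enzyme with a five histidine tag at its C terminus; test concentration not given here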
[15] = inhibition of PAO1 biofilm formation – strain PAO1, LB-PBS medium, absorbance 600 nm, primary screen (AID 1176); note: test concentration not given here; conditions: P. aeruginosa PAO1 growth/biofilm, A600, 12 h; higher = more signal
[16] = growth modulation of vineyard yeast isolate – strain RM11-1a, OD600, basal, 24 h, primary screen (AID 1177);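 note: cultures grown under basal conditions with no added stressor; test concentration not given here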; conditions: S. cerevisiae RM11-1a growth, OD600, 24 h; higher = more signal, called active from +8 up or from −8 down
[17] = growth of efflux-deficient E. coli DRC39 – strain DRC39, OD650, 24 h, E. coli filamentation inducers, primary screen (AID 1178);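 note: growth measured as culture turbidity by optical density at 650 nm; test concentration not given here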; conditions: E. coli DRC39 acrAB, higher = more signal, called active from +8 up or from −8 down
[18] = growth of efflux-deficient E. coli DRC39 – strain DRC39, OD650, 48 h, E. coli filamentation inducers, primary screen (AID 1179);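 note: screen aims at cell division blockers that make cells filament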; conditions: E. coli DRC39 delta-acrAB growth, higher = more signal, called active from +8 up or from −8 down
[19] = viability profiling in RPMI8226 myeloma cells – cell-based, resazurin fluorescence, basal, 24 h, PK04 Diversity Set, profiling panel (AID 1180); conditions: higher = more signal;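 note: RPMI8826 multiple myeloma cell line at 5000 cells per well; test concentration not given here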
[20] = target: E3 ubiquitin-protein ligase XIAP (Homo sapiens) (UniProt P98170); assay: small molecules binding XIAP protein – biophysical, small-molecule microarray, fluorescence 635 nm, primary screen (AID 1181); conditions: higher = more signal;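 note: score merges 667 nm emission and signal to noise over triplicate slides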
Sequence of E3 ubiquitin-protein ligase XIAP (Homo sapiens) (P98170 whole entry, looked up): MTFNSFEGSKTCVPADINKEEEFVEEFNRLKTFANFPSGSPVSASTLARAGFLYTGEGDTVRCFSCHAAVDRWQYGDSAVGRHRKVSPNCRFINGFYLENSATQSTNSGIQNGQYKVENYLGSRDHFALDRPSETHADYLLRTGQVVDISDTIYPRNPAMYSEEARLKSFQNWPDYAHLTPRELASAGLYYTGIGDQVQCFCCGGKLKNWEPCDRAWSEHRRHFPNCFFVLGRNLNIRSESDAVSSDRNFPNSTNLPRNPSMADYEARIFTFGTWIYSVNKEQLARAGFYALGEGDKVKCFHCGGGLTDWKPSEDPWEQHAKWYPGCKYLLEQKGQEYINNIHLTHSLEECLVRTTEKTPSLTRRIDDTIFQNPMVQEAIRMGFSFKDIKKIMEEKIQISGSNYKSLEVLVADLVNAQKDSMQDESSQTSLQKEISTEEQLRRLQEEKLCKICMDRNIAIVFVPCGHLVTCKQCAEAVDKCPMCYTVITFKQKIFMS

Sequence of Dihydroorotate dehydrogenase (quinone), mitochondrial (Plasmodium falciparum (isolate 3D7)) (Q08210 whole entry, looked up): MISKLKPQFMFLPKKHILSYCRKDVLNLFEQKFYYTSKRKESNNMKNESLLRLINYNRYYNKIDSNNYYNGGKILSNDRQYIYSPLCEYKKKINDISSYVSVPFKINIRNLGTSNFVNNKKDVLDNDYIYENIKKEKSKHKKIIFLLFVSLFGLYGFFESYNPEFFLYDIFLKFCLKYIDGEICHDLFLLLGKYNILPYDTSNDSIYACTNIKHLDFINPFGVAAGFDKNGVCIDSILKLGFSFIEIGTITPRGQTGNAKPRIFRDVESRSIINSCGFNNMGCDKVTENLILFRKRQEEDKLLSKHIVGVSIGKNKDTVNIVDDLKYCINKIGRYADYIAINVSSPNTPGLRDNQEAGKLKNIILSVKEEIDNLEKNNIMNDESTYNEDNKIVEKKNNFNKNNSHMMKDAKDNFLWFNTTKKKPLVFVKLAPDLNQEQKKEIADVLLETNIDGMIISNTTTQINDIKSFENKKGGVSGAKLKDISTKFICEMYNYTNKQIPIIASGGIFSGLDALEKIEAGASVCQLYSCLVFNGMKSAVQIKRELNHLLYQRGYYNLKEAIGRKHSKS

| Structure (SMILES) | z-score [1] | z-score [2] | z-score [3] | z-score [4] | z-score [5] | z-score [6] | z-score [7] | z-score [8] | z-score [9] | z-score [10] | z-score [11] | z-score [12] | z-score [13] | composite z-score [14] | z-score [15] | z-score [16] | z-score [17] | z-score [18] | z-score [19] | composite z-score [20] |
| --- | --- | --- | --- | --- | --- | --- | --- | --- | --- | --- | --- | --- | --- | --- | --- | --- | --- | --- | --- | --- |
| COCCOC(=O)N1C(=O)[C@@]2(c3ccccc31)[C@H](C(=O)NC[C@H](O)c1ccccc1)[C@H]1C(=O)O[C@H](c3ccccc3)[C@H](c3ccccc3)N1[C@@H]2c1ccc(O)cc1 | 0.0528 | 2.18 | -0.921 | -1.12 | -3.46 | -1.33 | -0.221 (inactive) | -1.32 | -0.0503 | 0.0737 (inactive) | 0.248 | 0.64 (inactive) | -0.65 (inactive) | -0.0106 (inactive) | 0.269 (inactive) | 1.64 (inactive) | -0.236 (inactive) | -0.803 (inactive) | -0.773 | -0.103 |
| CC(=O)NCCCC[C@@H]1NC(=O)[C@@H]2C[C@H](C(=O)NCCCCCN)[C@H](c3ccc(O)cc3)N2C1=O | -0.185 | 0.42 | -0.512 | -0.449 | -0.131 | 0.651 | -0.00185 (inactive) | -0.673 | 0.774 | -1.42 (inactive) | -0.714 | -0.12 (inactive) | 0.707 (inactive) | 0.143 (inactive) | 0.0094 (inactive) | -0.0659 (inactive) | -0.139 (inactive) | -0.515 (inactive) | 0.0794 | 0.492 |
| C=CCC(OC(C)=O)[C@@H]1[C@@H](N(Cc2ccc(-c3cccc(C(F)(F)F)c3)o2)C(=O)c2ccc(-c3ccccc3)cc2)c2cc(OCCCO)ccc2N1C(=O)Cc1ccc2ccccc2c1 (stereo not given in full) | -0.713 | 1.22 | 0.374 | 0.502 | -1.15 | 1.66 | 0.437 (inactive) | -0.807 | 0.0299 | 0.378 (inactive) | 0.0839 | 0.915 (inactive) | -0.115 (inactive) | 0.306 (inactive) | 0.338 (inactive) | 0.805 (inactive) | 0.0952 (inactive) | 0.119 (inactive) | 0.322 | -0.17 |
| CCCCC(=C=CC[C@H](O)c1ccc(OCCO)cc1)CCO | -0.113 | 0.524 | 0.761 | -2.4 | 0.0135 | -1.25 | -0.968 (inactive) | -0.573 | -0.952 | 0.533 (inactive) | -0.0738 | -2.31 (inactive) | -0.149 (inactive) | -0.32 (inactive) | 0.154 (inactive) | -0.162 (inactive) | -1.28 (inactive) | -1.06 (inactive) | 0.0466 | 0.0365 |
| C=CCC(OC(C)=O)[C@@H]1[C@@H](N(Cc2ccc(-c3ccccc3)cc2)C(=O)c2ccc(-c3ccccc3)cc2)c2cc(OCCCO)ccc2N1C(=O)c1ccc2ccccc2c1 (stereo not given in full) | -0.77 | 0.676 | 0.313 | -0.531 | -0.685 | 1.42 | -0.645 (inactive) | 0.795 | 0.563 | 0.204 (inactive) | -0.723 | 0.416 (inactive) | 0.149 (inactive) | -0.746 (inactive) | 0.35 (inactive) | -0.583 (inactive) | -0.91 (inactive) | -0.756 (inactive) | -0.205 | 0.0423 |
| COc1ccc([Si](C)(C)[C@@H]2[C@@H](CCO)O[C@]3(C(=O)N(Cc4ccccc4)c4ccc(NC(=O)[C@H](C)O)cc43)[C@H]2C)cc1 | -2.21 | 0.641 | -4.61 | -2.62 | -4.3 | -2.7 | -0.241 (inactive) | -0.972 | -2.15 | -3.3 (inactive) | -4.57 | 2.31 (inactive) | -6.39 (inactive) | -0.347 (inactive) | 1.45 (inactive) | 5.11 (inactive) | 0.912 (inactive) | 0.477 (inactive) | -6.12 | 0.157 |
| C=C[C@H]1C(C(=O)OCC)=CC[C@@H](c2ccccc2)N1S(=O)(=O)c1ccc(C)cc1 | -0.438 | -1.05 | -0.708 | -0.465 | -1.46 | 5.08 | -0.517 (inactive) | -0.309 | -1.21 | 0.69 (inactive) | 0.149 | 1.32 (inactive) | -0.172 (inactive) | 0.319 (inactive) | 0.257 (inactive) | 1.39 (inactive) | -0.621 (inactive) | -0.183 (inactive) | -0.667 | 0.199 |
| COC(=O)[C@@]1(Cc2ccc(OC)cc2)[C@H]2c3cc(C(=O)N(C)C)n(Cc4ccc(C)o4)c3C[C@H]2CN1C(=O)c1ccccc1 | 0.774 | -0.0339 | 0.81 | -1.92 | -0.744 | 4.47 | -0.263 (inactive) | -0.939 | -3.01 | -0.21 (inactive) | -0.239 | 0.256 (inactive) | -3.45 (inactive) | 0.376 (inactive) | -0.719 (inactive) | 1.54 (inactive) | 0.502 (inactive) | -0.0131 (inactive) | -4.83 | 0.072 |
